In PubChem BioAssay AID1645856 (Buhrlage Lab, Dana-Farber Cancer Institute and Novartis …, 2021):
The whole screen tested about 47,000 compounds, of which about 510 (1.1%) were called active. The sample holds actives, similar compounds and a random draw of the others, so the mix is not that of the screen. Rule as the data show it: active = inhibition above about 30%; inactive = the rest.

target: Ubiquitin carboxyl-terminal hydrolase 10 (Homo sapiens) (UniProt Q14694); test: blocks human USP10 ubiquitin-rhodamine cleavage (AID 1645856); conditions: purified USP10, Ub-rhodamine fluorescence, 60 min; at 20 µM; hits give high values
Sequence (Q14694 whole entry, looked up): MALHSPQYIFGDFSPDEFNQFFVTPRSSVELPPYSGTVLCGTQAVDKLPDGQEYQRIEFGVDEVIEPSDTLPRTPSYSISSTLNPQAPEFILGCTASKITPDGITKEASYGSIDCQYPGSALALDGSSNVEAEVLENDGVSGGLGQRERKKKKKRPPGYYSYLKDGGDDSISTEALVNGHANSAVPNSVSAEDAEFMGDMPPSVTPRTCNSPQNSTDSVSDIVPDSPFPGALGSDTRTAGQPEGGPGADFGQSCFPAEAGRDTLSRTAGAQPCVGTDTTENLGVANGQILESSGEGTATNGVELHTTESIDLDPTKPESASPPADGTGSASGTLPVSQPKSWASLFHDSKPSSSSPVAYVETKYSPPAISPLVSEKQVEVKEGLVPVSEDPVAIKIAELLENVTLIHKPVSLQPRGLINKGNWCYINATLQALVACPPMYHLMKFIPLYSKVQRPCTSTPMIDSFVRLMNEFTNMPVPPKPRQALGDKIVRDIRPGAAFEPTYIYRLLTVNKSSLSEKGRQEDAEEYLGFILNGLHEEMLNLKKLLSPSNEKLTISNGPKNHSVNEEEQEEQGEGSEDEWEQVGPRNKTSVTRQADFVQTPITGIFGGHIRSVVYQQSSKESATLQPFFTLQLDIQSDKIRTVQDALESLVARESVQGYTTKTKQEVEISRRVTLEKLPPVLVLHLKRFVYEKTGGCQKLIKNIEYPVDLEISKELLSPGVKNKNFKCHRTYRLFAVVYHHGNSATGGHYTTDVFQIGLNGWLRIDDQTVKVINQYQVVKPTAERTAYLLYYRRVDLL

inhibition, active:
COc1cccc(NC(=O)C(Sc2cccc(NC(=O)c3ccccc3F)c2)c2ccccc2)c1 (configuration not stated) 32.4%
Cc1c(-c2nn3c(-c4ccco4)nnc3s2)cccc1[N+](=O)[O-] 50.9%
COc1ccc(NS(=O)(=O)c2cc(NC(=O)CC(=O)c3ccc([N+](=O)[O-])cc3)ccc2C)cc1 43.8%
CCOc1ccc2c(c1)c(=O)c(C(=O)c1ccccc1)cn2CC(=O)Nc1ccc(OC)cc1 59.7%
COc1cc(Cl)c(NC(=O)c2cc(-c3ccccn3)n[nH]2)c(OC)c1 38%
CCc1cccc(C)c1NC(=O)Cn1nc2ccc(C(=O)NCc3ccccc3)cn2c1=O 36%
O=C(NCCc1ccccc1)c1ccc2c(=O)n(Cc3ccco3)c(=O)n(Cc3cccc([N+](=O)[O-])c3)c2c1 73.1%
Cc1ccc(Nc2nc(NCC(=O)Nc3cc(C)ccc3C)nc(Nc3ccc(C)cc3)n2)cc1 37%
CC(NC(=O)c1nc2n(n1)-c1ccccc1S(=O)(=O)N2)c1cc2ccccc2o1 (configuration not stated) 36.5%
CC1(C)Cc2c(c(-c3ccco3)nc3sc4c(SCCCc5ccccc5)ncnc4c23)CO1 58.4%

inhibition, inactive:
Cn1c(=O)[nH]c(=O)c2c1nc(N1CCCCCC1)n2CCCSc1nc2ccccc2s1 20.1%
Cc1ccc(C2N=C(N3CCCCC3)Nc3nc(C)cc(=O)n32)cc1 (configuration not stated) -10.2%
Cc1ccc(NC(=O)Cc2sc(Nc3ccc(C)cc3)nc2O)cc1 25.6%
COc1cccc(CNC(=O)c2ccc3c(=O)nc4c(-c5ccccc5)n[nH]n4c3c2)c1 17.4%
O=c1ccc(S(=O)(=O)N2CCOCC2)cn1Cc1ccccc1 -0.385%
Cc1ccc2[nH]c(=O)c(CN(CC3COCCO3)C(=O)Nc3ccccc3C)cc2c1 (configuration not stated) -0.00505%
CC(CN1CCOCC1)OC(=O)c1ccc(C(C)(C)C)cc1 (configuration not stated) 0.0972%
O=C(COc1ccc2ccccc2c1)NCc1nnnn1-c1ccc(Cl)cc1 6.45%
COc1ccc(CCNC(=O)CCCn2c(=O)c3ccccc3n(CC(=O)OCc3ccccc3)c2=O)cc1OC 12.7%
COc1ccc(/C=C(\C(=O)N(C)C2CCCCC2)n2ccccc2=O)cc1 -1.04%
CNC(=O)C1CN(C(=O)c2ccccc2F)CC12CCCC2 (configuration not stated) -0.0522%
Cn1c2c(c(=O)n(C)c1=O)[C@@H]1c3c(ccc4ccccc34)OC[C@@H]1CO2 -4.17%
Cn1c(SCC(N)=O)nnc1-c1cc2ccccc2o1 -1.83%
O=C(COC(=O)C1CCN(S(=O)(=O)c2c(Cl)cccc2Cl)CC1)Nc1ccc2c(c1)CCC2 6.62%
O=C(c1ncccn1)N1CCCCC1c1ncc(Cc2cccc(F)c2)o1 (configuration not stated) 0.0694%
COCCCn1c(C(=O)NCC(=O)OC(C)C)cc2c(=O)n3cccc(C)c3nc21 3.16%
Cc1c(C2CCN(C(=O)NCc3ccccc3)CC2)noc1N -2.52%
COc1cccc(CCN2CCOc3nc4c(C)cccc4cc3C2)c1OC 1.85%
Cc1ccc(Cn2cc(-c3noc(-c4ccccn4)n3)nn2)cc1 7.3%
Cc1noc(C)c1C1CCCN1C(=O)c1c(F)cccc1F (configuration not stated) 2.21%
CN1CCC2(CN(c3ncccn3)CC23CCN(C(=O)Cc2ccccc2)CC3)C1=O (configuration not stated) -1.5%
CC(C)CC(=O)Nc1ccc(-c2nc3ncccc3o2)cc1 1.25%
CCOC(=O)C1CCN(C(=O)c2cnc(Nc3ccc(C)c(Cl)c3)c3ccccc23)CC1 6.16%
O=C(NCC1CCCO1)c1ccccc1N1C(=O)[C@@H]2Cc3c([nH]c4ccccc34)C(c3cccc(Cl)c3)N2C1=O (some centres not stated) -2.66%
Cc1nc2cc(-c3noc(-c4cnccn4)n3)ccc2n(C2CCCC2)c1=O -3.38%
CC(C)n1c(C2CCN(C(=O)Nc3ccc4c(c3)CCC4)C2)nc2ccncc21 (configuration not stated) 2.17%
CN1CC(=O)N(C2CCCNC2)Cc2c(NC3CCc4ccccc43)ncnc21 (configuration not stated) -1.83%
O=C(c1ccc(N2CCCCC2)nn1)N(Cc1ccccc1)c1ccccn1 -1.8%
CCN1CCN(Cc2nc(-c3ccc(N4CCCCC4)nc3)no2)CC1 0.502%
O=C(NCCc1ccccc1)c1ccc2c(=O)nc3c(-c4ccccc4F)n[nH]n3c2c1 3.48%
CC(C)c1ccc(NC(=O)C[n+]2cc(-c3ccc(F)cc3)n3c2CCC3)cc1 0.686%
FC(F)(F)c1cccc(CN2CCCn3c(nc4ccccc43)C2)c1 -0.144%
Cc1cccc(CNC(=O)C2CCc3nc(N4CCOCC4)ncc3C2)c1 (configuration not stated) -3.24%
CC(OC(=O)c1cn(-c2ccccc2)nc1-c1cccnc1)C(=O)Nc1cccc(S(=O)(=O)N(C)C)c1 (configuration not stated) -8.1%
CSc1ncnc2c1sc1nc(-c3ccccc3)c3c(c12)CC(C)(C)OC3 0.0174%
Cc1cc(C)cc(NC(=O)c2cc(CN3CCOCC3)on2)c1 -1.83%
CN(C)c1nccnc1C1CN(C(=O)c2cc(C(C)(C)C)[nH]n2)CCO1 (configuration not stated) 4.78%
O=C(CCCn1c(=O)c2ccccc2n(Cc2ccccc2F)c1=O)NC1CCCC1 8.78%
CCn1c(=O)c(C(=O)N2CCN(c3cccc(C)c3)CC2)nc2cccnc21 -3.06%
O=C(Oc1ccc(Oc2ccccc2)cc1)c1ccc([N+](=O)[O-])cc1 7.41%
Cc1ccc(CC(=O)N2CCCC(c3ccncn3)C2)s1 (configuration not stated) -2.71%
CC(C)CN1C[C@@]23CN(C(=O)NCCc4ccc(F)cc4)C[C@@H](C[C@@H]2S1(=O)=O)O3 3.62%
COc1cccc(NS(=O)(=O)c2ccc(-c3coc(C)n3)cc2)c1 2.04%
Cn1c(=O)n(C2CCN(C(=O)Cc3ccccc3)C2)c2ncncc21 (configuration not stated) 0.307%
Cc1ccc(S(=O)(=O)N2CCCC2C(=O)N2CCN(c3cccc(Cl)c3)CC2)cc1 (configuration not stated) 1.5%
CCCCCCSc1ncnc2c1sc1nc(-c3ccccc3)c3c(c12)CC(C)(C)OC3 -3.17%
Cc1ccc(NC(=O)CCC(=O)N(c2ccccc2)c2ccccc2)cc1Cl 11.4%
Clc1cc2nc(N3CCN(c4ccccn4)CC3)c3nncn3c2cc1Cl -8.09%
COc1ccccc1C1CC(c2c(O)n(C)c(=O)n(C)c2=O)=Nc2ccccc2S1 (configuration not stated) 2.61%
O=C(NCC1CCCCC1)C1CCN(C2=NS(=O)(=O)c3ccccc32)CC1 -1.45%
CCCc1nc(-c2c(C)cc(C)nc2NC(=O)C2CCCCC2)no1 -4.35%
COCCNC(=O)c1cccc(C2CCCN(C(=O)Nc3ccccc3)C2)c1 (configuration not stated) 6.54%
Cc1nn(CCC(=O)Nc2ccc(C#N)cc2)c(C)c1S(=O)(=O)N1CCOCC1 7.2%
CC(=O)Nc1sc2c(c1C(c1cccc(F)c1)N1CCN(CCO)CC1)CCCC2 (configuration not stated) -5.42%
CCOc1nccnc1N1CCC(N(C)S(=O)(=O)C2CC2)C1 (configuration not stated) 1.55%
CCOC(=O)C1CCN(C(c2cccnc2)c2c(NC(C)=O)sc3c2CCCC3)CC1 (configuration not stated) -3.05%
N#Cc1ccccc1OCC(=O)Nc1ccc(-c2cn3ccsc3n2)cc1 -4.52%
CC(C)Cc1cc(-c2nn3c(-c4ccccc4Cl)nnc3s2)n[nH]1 13.8%
Cc1ccc(NC(=O)COC(=O)C2CC(=O)N(c3cccc(C)c3C)C2)cc1 (configuration not stated) -7.32%
CC(C)CC1NC(=O)C2(CCN(C(=O)Nc3ccc(Cl)c(Cl)c3)CC2)NC1=O (configuration not stated) 1.3%
NC(=O)CCC(=O)N[C@H]1C[C@H]2CN(Cc3ccccc3)c3ccccc3CN2C1 -7.81%
Cc1cc(=O)n(CC(=O)Nc2ccc3c(c2)OCO3)c2c1c(-c1ccccc1)nn2-c1ccccc1 25%
Cc1c(S(=O)(=O)Nc2ccc(F)cc2)cc(C(=O)N2CCCCC2)n1C 1.47%
O=C(COC(=O)c1ccc(F)cc1)NC1CCCc2ccccc21 (configuration not stated) -2.88%
Cc1cc2nc(N3CCOCC3)n(CC(=O)Nc3ccccc3F)c(=O)c2n1C -1.21%
Cc1nccc(N2CCCC2c2cnc(-c3ncc[nH]3)cn2)n1 (configuration not stated) -5.73%
COc1ccccc1C(=O)Nc1cccc(Oc2ccccc2)c1 11.9%
CN(c1ccc(F)cc1)c1ccc2ccc(C(=O)N3CCCC(O)C3)cn12 (configuration not stated) -11.2%
CCc1nnc(-c2cc(S(=O)(=O)Nc3ccccc3F)c[nH]2)o1 -2.11%
Cc1ccc(CN2C(=O)C(CC(=O)Nc3ccccc3F)n3c2nc2ccccc23)cc1 (configuration not stated) 6.51%
COc1ccc(-c2cc(C(=O)Nc3ncc(C)s3)c3ccccc3n2)cc1OC -3.26%
Cc1cc(F)ccc1NC(=O)c1cc(C2CC2)n2nccc2n1 -3.56%
O=C(Nc1ccccc1Br)c1ncoc1-c1cccs1 2.95%
COc1ccc(C(=O)N(c2ccccn2)c2ccccn2)cc1OC -0.245%
Cc1ccc(S(=O)(=O)N2CCCC(c3nc(-c4ccc(=O)[nH]c4)no3)C2)cc1 (configuration not stated) 0.0273%
CCc1nnc(CN2CCC(C3CCCCCN3C(=O)NC(C)C)CC2)o1 (configuration not stated) -4.07%
Cn1c(C2CCN(C(=O)Nc3ccc4c(c3)CCC4)C2)nc2cccnc21 (configuration not stated) -0.116%
